Measurements from the antibiotic and cytotoxicity screens of Wong et al. (2023).
In all, about 39,000 compounds went through this assay and about 3,300 (8.5%) were called active. This excerpt belongs to a sample that is enriched for actives.

test system: HepG2; assay: cytotoxicity call (relative viability < 0.9); conditions: 10 µM

Structure (SMILES) | cytotoxicity call
C[C@@H]1CN([C@@H](C)CO)C(=O)Cc2cc(NC(=O)Nc3cccc4ccccc34)ccc2O[C@H]1CN(C)C(=O)NC1CCCCC1 | inactive
COc1ccc(C(=O)Nc2ccc3c(c2)C(=O)N(C)[C@@H]2CC[C@H](CC(=O)NCC4CC4)O[C@H]2CO3)cc1 | active
O=C(C[C@@H]1C[C@@H]2c3cc(NC(=O)Nc4ccccc4F)ccc3O[C@@H]2[C@@H](CO)O1)NCc1ccc(Oc2ccccc2)cc1 | active
COc1ccc(CN(C)C[C@H]2OCCCC[C@H](C)Oc3ccc(NC(=O)Nc4ccc(F)cc4)cc3C(=O)N([C@H](C)CO)C[C@@H]2C)cc1 | inactive
NC[C@@](O)(c1ccc(Cl)cc1)c1ccc(-c2cn[nH]c2)cc1 | active
O=C(O)CCCN=C1NC(=O)CC(=O)N1 | inactive
O=C(O)CCC(=O)c1ccc(-c2ccccc2)cc1 | inactive
Cc1ccc(S(=O)(=O)N(C)C[C@@H]2Oc3ccc(NC(=O)Cn4cnnn4)cc3CC(=O)N([C@H](C)CO)C[C@@H]2C)cc1 | inactive
COc1ccc(NC(=O)Cn2c(=O)c3c(OC)ccnc3n(C)c2=O)c(OC)c1 | inactive
C[C@@H]1CN([C@@H](C)CO)C(=O)c2cc(NS(=O)(=O)c3ccccc3)ccc2O[C@@H](C)CCCCO[C@@H]1CN(C)C(=O)Nc1ccc2c(c1)OCO2 | inactive
CCOC(=O)CSc1nnc2c3sc4nc(N5CCOCC5)c5c(c4c3ncn12)CC(C)(C)OC5 | active
Cc1noc(C)c1S(=O)(=O)Nc1ccc2c(c1)C(=O)N([C@@H](C)CO)C[C@H](C)[C@H](CN(C)C(=O)NC1CCCCC1)O2 | inactive
C[C@H](CO)N1C[C@H](C)[C@H](CN(C)Cc2ccc(Cl)c(Cl)c2)OCCCC[C@H](C)Oc2ccc(NC(=O)c3ccccc3)cc2C1=O | inactive
COCC(=O)N(C)C[C@H]1Oc2cc(C#CC(C)(C)O)ccc2S(=O)(=O)N([C@H](C)CO)C[C@@H]1C | inactive
C[C@@H]1CN([C@@H](C)CO)C(=O)Cc2cc(NC(=O)Nc3ccc(C(F)(F)F)cc3)ccc2O[C@H]1CN(C)Cc1ccccc1 | inactive
COc1ccc(S(=O)(=O)N(C)C[C@@H]2Oc3ccc(NS(=O)(=O)c4c(C)noc4C)cc3C(=O)N([C@@H](C)CO)C[C@@H]2C)cc1 | inactive
C[C@@H]1CN([C@H](C)CO)C(=O)Cc2cc(NC(=O)Nc3ccc(C(F)(F)F)cc3)ccc2O[C@H]1CN(C)Cc1ccncc1 | inactive
Cc1noc(C)c1NC(=O)Nc1ccc2c(c1)CC(=O)N([C@H](C)CO)C[C@@H](C)[C@@H](CN(C)S(C)(=O)=O)O2 | inactive
C[C@H]1CN([C@@H](C)CO)C(=O)c2cc(NC(=O)CCN3CCOCC3)ccc2O[C@@H]1CN(C)Cc1ccc(C(=O)O)cc1 | inactive
COc1cccc(S(=O)(=O)Nc2ccc3c(c2)[C@@H]2C[C@@H](CC(=O)NCc4ccccc4F)O[C@@H](CO)[C@@H]2O3)c1 | active
C[C@@H]1CCCCO[C@H](CN(C)Cc2ccc(C(F)(F)F)cc2)[C@H](C)CN([C@H](C)CO)C(=O)c2cc(NC(=O)Nc3ccc4c(c3)OCO4)ccc2O1 | active
C/C=C/c1ccc([C@@H]2[C@H](CO)N(S(=O)(=O)Cc3ccccc3)C23CN(C(=O)C2CCOCC2)C3)cc1 | inactive

Structure (SMILES) | cytotoxicity call
CC(C)(C)OC(=O)C[C@H]1CC=CC[C@H](CC(=O)NCCO)C(=O)N[C@H](Cc2ccccc2)COC1=O | inactive
CC(C)(C)c1ccc(C(=O)CCCN2CCC(OC(c3ccccc3)c3ccccc3)CC2)cc1 | active
C[C@@H]1CCCCO[C@@H](CN(C)Cc2ccncc2)[C@H](C)CN([C@H](C)CO)C(=O)c2cc(NC(=O)Nc3ccccc3)ccc2O1 | inactive
COc1ccc([Si](C)(C)[C@H]2[C@H](CC(=O)N3CCC[C@H]3CO)O[C@@]3(C(=O)N(Cc4ccc(N5C(=O)c6cccc7cccc5c67)cc4)c4ccccc43)[C@@H]2C)cc1 | inactive
C[C@@H]1CN([C@@H](C)CO)C(=O)c2cc(NC(=O)NC3CCCCC3)ccc2O[C@H]1CN(C)Cc1ccc(-c2ccccc2)cc1 | inactive
CC(=O)N1CCC(C(=O)O)CC1 | inactive
C[C@@H]1CN([C@H](C)CO)C(=O)Cc2cc(NS(=O)(=O)c3ccc(Cl)cc3)ccc2O[C@H]1CN(C)S(C)(=O)=O | inactive
COc1cc(C)nc(SCC(N)=O)n1 | inactive
COc1ccc2c3c([nH]c2c1)[C@@H](CO)N(C[C@]13CN(Cc2ccccc2)C1)S(=O)(=O)c1cn(cn1)C | inactive
C[C@H]1CN([C@@H](C)CO)C(=O)c2cccc(NC(=O)Nc3ccc(C(F)(F)F)cc3)c2O[C@H]1CN(C)Cc1ccc(C(=O)Nc2ccccc2N)cc1 | inactive
C[C@H](CO)N1C[C@H](C)[C@@H](CN(C)C)Oc2ccc(NC(=O)Cc3cn(C)c4ccccc34)cc2CC1=O | inactive
O=C(C[C@@H]1CC[C@@H]2[C@H](COC[C@H](O)CN2Cc2ccccc2F)O1)N[C@H]1CCN(Cc2ccccc2)C1 | inactive
C[C@H](CO)N1C[C@H](C)[C@H](CN(C)C(=O)Cc2ccccc2)OCCCC[C@H](C)Oc2ccc(NC(=O)Nc3ccc(F)cc3)cc2C1=O | inactive
O=C(CCCCCNC(=O)OCc1ccc(CO[C@H]2C[C@@H](c3ccc(C(F)(F)F)cc3)C=C(C(=O)N3CCN(Cc4ccccc4)CC3)O2)cc1)NO | inactive
C[C@@H]1CN([C@@H](C)CO)C(=O)c2cc(NC(=O)Nc3ccc(F)cc3)ccc2O[C@@H](C)CCCCO[C@H]1CN(C)S(=O)(=O)c1ccccc1 | inactive
C[C@@H]1CN([C@H](C)CO)C(=O)Cc2cc(NC(=O)Nc3ccc4c(c3)OCO4)ccc2O[C@H]1CN(C)Cc1ccc(C(=O)Nc2ccccc2N)cc1 | inactive
C[C@H]1CCCCO[C@@H](CN(C)CC2CC2)[C@@H](C)CN([C@@H](C)CO)C(=O)c2cc(NC(=O)Nc3ccc(F)cc3)ccc2O1 | inactive
C[C@@H]1CN([C@@H](C)CO)C(=O)CCCn2cc(nn2)CO[C@H]1CN(C)S(=O)(=O)c1ccccc1C#N | inactive
C[C@@H]1CCCCO[C@@H](CN(C)C(=O)C2CCCCC2)[C@@H](C)CN([C@H](C)CO)C(=O)c2cc(NS(=O)(=O)c3cccs3)ccc2O1 | active
CCOC(=O)N(C)C[C@H]1OCc2cnnn2CCCC(=O)N([C@@H](C)CO)C[C@H]1C | inactive
C[C@@H]1CN([C@H](C)CO)C(=O)c2cccc(NS(=O)(=O)c3ccc(F)cc3)c2O[C@@H]1CN(C)Cc1ccncc1 | inactive
COc1ccc(S(=O)(=O)N(C)C[C@H]2OCCCC[C@H](C)Oc3ccc(NC(=O)Nc4ccc(C(F)(F)F)cc4)cc3C(=O)N([C@@H](C)CO)C[C@@H]2C)cc1 | inactive

Structure (SMILES) | cytotoxicity call
CC(C)NC(=O)N(C)C[C@H]1Oc2ccc(NS(=O)(=O)c3ccccc3)cc2CC(=O)N([C@@H](C)CO)C[C@H]1C | inactive
Cc1ccc(S(=O)(=O)Nc2ccc3c(c2)CC(=O)N([C@H](C)CO)C[C@H](C)[C@@H](CN(C)S(=O)(=O)c2ccccc2)O3)cc1 | inactive
COCC(=O)N1CC(=O)N2[C@H](C1)[C@@H](c1ccc(C#Cc3cccnc3)cc1)[C@@H]2CO | inactive
COc1cc(/C=C/C(=O)NCCCNC(=O)/C=C/c2cc(OC)c(OC)c(OC)c2)cc(OC)c1OC | inactive
C[C@@H]1CN([C@@H](C)CO)C(=O)c2cc(NC(=O)Nc3cccc4ccccc34)ccc2O[C@H]1CN(C)S(=O)(=O)c1ccc(Cl)cc1 | inactive
C[C@@H]1CCCCO[C@H](CN(C)C(=O)Nc2ccc(C(F)(F)F)cc2)[C@@H](C)CN([C@@H](C)CO)C(=O)c2cc(NS(=O)(=O)c3cccs3)ccc2O1 | active
CS(=O)(=O)NCc1cnc2n1CCN(C[C@H]1CCOC1)CC2 | inactive
C[C@@H]1CN([C@@H](C)CO)C(=O)c2cc(NC(=O)Cc3ccccc3)ccc2O[C@@H]1CN(C)Cc1ccc(C(F)(F)F)cc1 | inactive
Cc1ccc(S(=O)(=O)N(C)C[C@@H]2Oc3ncc(C#Cc4ccc(F)cc4)cc3C(=O)N([C@H](C)CO)C[C@@H]2C)cc1 | inactive
C[C@@H]1CCCCO[C@@H](CN(C)C(=O)Nc2ccccc2)[C@@H](C)CN([C@@H](C)CO)C(=O)c2cc(NC(=O)Nc3ccc(C(F)(F)F)cc3)ccc2O1 | active
C[C@@H]1CN([C@H](C)CO)C(=O)Cc2cc(NC(=O)CCC(F)(F)F)ccc2O[C@H]1CN(C)Cc1ccc(Oc2ccccc2)cc1 | active
NCCCCCc1nnc(SCC(N)=O)o1 | inactive
COc1cc(OC)cc(C(=O)N(Cc2ccco2)Cc2cc3ccc(SC)cc3nc2-c2cccc(OC)c2)c1 | inactive
C[C@@H]1CN([C@H](C)CO)C(=O)c2cc(NC(=O)CCN3CCOCC3)ccc2O[C@H]1CN(C)C(=O)Nc1ccc2c(c1)OCO2 | active
COc1ccc(/C=C/CN(C/C=C/c2ccc(OC)cc2)CCCCNS(=O)(=O)c2cccc3cnccc23)cc1 | active
Cc1noc(C)c1S(=O)(=O)Nc1ccc2c(c1)CC(=O)N([C@@H](C)CO)C[C@@H](C)[C@H](CN(C)Cc1ccc3c(c1)OCO3)O2 | inactive
CO[C@@H]1CN(C)C(=O)c2ccc(NS(=O)(=O)c3ccccc3C)cc2OC[C@H](C)N(S(C)(=O)=O)C[C@H]1C | inactive
C[C@@H]1CCCCO[C@@H](CN(C)C(=O)NC2CCCCC2)[C@@H](C)CN([C@@H](C)CO)C(=O)c2cc(NC(=O)Nc3ccc4c(c3)OCO4)ccc2O1 | inactive
CCN(CC)CCNC(=O)COc1ccc(OC)cc1.Cl | inactive
NC(=O)c1cc(S(=O)(=O)N2CCOCC2)ccc1F | active
C[C@@H]1CN([C@H](C)CO)C(=O)c2cc(NC(=O)CCN3CCOCC3)ccc2O[C@@H]1CN(C)C(=O)Nc1ccc(F)cc1 | inactive
